# CRFBP-R2 block = CRF-BP/CRF-R2 complex antagonism | HEK293 CRF-R2/CRF-BP, CRF-induced calcium fluorescence | inhibition, % at 11.8 µM | 0.59% of 350,000 active | AID 588475;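 active = inhibition of the ligand-induced calcium signal above about 50% at the single tested concentration, limit read from the data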
# PfG6PD inh = PfG6PD (Plasmodium falciparum) enzyme inhibition | PfGluPho enzyme, NADPH resazurin-diaphorase fluorescence | 0.78% of 350,000 active | inhibition, % at 20 µM;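 active = inhibition reaching at least a set limit at 20 µM in the primary screen, cut at about 59% in these data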
# FAS-TE inh = blocks the thioesterase domain of human fatty acid synthase; 0.67% of 360,000 active; inhibition, % at 15 µM; AID 602261; P49327; recombinant FAS-TE, OMFH fluorogenic substrate, fluorescence endpoint;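 active = compounds whose normalised, plate-corrected inhibition of enzyme fluorescence in the single-dose primary screen is 50% or more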
# Target sequence (P49327 whole entry, looked up, the tested form may be a part): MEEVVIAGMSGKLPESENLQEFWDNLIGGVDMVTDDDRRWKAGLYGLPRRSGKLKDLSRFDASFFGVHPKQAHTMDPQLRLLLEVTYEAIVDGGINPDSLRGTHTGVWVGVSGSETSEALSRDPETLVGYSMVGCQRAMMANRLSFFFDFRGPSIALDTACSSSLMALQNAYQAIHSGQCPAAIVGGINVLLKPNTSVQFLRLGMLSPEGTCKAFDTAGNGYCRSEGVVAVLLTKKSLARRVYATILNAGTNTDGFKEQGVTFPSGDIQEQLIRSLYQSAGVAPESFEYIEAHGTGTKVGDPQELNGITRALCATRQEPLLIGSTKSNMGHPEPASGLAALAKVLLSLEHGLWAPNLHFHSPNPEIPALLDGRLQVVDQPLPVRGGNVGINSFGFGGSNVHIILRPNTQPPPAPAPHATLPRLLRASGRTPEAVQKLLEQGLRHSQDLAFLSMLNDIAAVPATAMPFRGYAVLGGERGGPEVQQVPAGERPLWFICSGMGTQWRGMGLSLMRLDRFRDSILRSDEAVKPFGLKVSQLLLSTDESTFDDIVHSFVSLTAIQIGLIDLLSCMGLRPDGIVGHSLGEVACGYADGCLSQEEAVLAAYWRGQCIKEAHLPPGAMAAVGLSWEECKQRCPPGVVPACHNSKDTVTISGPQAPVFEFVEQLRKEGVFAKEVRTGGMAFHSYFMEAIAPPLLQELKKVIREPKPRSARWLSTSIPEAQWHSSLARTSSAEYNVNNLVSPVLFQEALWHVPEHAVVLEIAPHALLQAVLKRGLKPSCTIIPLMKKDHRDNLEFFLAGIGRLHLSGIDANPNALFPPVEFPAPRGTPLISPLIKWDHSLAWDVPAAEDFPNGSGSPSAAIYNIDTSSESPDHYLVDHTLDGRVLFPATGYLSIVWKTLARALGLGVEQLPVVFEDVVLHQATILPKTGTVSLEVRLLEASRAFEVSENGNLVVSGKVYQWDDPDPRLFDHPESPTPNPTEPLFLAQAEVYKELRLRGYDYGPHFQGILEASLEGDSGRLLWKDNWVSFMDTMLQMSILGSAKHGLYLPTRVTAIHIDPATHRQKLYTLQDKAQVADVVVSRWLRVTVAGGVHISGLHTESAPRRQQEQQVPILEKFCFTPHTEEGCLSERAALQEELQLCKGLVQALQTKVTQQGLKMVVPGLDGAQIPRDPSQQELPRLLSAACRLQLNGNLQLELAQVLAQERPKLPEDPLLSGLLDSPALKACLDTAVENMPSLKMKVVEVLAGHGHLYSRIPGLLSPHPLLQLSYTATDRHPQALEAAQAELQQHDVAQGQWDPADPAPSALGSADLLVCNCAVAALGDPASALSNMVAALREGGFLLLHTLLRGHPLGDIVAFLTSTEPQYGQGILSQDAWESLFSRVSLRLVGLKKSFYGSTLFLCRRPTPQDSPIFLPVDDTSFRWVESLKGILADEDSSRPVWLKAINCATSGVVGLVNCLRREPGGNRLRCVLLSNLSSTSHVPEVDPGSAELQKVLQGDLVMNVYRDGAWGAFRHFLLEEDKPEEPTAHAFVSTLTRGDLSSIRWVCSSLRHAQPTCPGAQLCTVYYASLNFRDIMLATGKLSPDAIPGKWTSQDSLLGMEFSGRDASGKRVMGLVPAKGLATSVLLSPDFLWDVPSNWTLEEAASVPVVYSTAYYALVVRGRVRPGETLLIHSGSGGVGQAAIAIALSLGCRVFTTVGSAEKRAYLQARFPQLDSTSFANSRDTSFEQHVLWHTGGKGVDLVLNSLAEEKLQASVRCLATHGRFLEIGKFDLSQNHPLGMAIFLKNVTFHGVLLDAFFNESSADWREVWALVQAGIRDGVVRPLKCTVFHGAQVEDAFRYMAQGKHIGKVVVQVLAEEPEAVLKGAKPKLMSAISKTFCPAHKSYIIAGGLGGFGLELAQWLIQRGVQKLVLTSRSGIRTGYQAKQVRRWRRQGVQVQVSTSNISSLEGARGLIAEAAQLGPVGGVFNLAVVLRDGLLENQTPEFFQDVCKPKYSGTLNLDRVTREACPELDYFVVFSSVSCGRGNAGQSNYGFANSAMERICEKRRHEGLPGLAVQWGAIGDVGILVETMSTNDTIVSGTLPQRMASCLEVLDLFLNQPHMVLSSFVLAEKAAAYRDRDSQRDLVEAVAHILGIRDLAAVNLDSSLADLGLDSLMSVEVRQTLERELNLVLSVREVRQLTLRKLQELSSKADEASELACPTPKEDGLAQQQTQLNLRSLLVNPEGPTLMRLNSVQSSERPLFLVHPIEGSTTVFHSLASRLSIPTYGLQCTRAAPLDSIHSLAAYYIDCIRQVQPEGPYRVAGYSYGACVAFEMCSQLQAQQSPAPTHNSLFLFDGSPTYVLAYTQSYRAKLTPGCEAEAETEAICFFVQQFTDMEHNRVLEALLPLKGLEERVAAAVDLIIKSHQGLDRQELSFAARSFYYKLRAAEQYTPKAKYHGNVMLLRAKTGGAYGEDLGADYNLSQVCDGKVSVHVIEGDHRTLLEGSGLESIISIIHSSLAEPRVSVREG
# Cardio protect = protects H9c2 cardiomyocytes from peroxide injury. protection from H2O2 cell death, % at 20 µM. H2O2 injury protection, ATPLite, 2 h. AID 588492. 0.63% of 360,000 active;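 active = compounds giving at least 50% protection of heart cells from peroxide-induced death in the single-dose screen, raw or plate-pattern-corrected value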
# aDG glyco up = increases alpha dystroglycan glycosylation; Pro5-aDG cells, alpha-DG glycosylation AlphaScreen (IIH6); 0% Pro5, 100% B10-LARGE cell signal; activation, % at 10 µM; 0.22% of 360,000 active; AID 624168;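 active = activation of at least 8% versus controls, or a plate z-score of at least 8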;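 note: Pro5 are CHO cells carrying HIG-tagged alpha-DG that lacks glycosylation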
# CRFR2-BP ag = CRF-BP/CRF-R2 complex agonism | activation, % at 13.2 µM | HEK293 CRF-R2/CRF-BP, calcium dye fluorescence (FLIPR); percent of saturating CRF peptide response | 0.46% of 350,000 active;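 active = activation of at least 50%, plus an integration ratio under a set limit after plate pattern correction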
# PfG6PD confirm = PfG6PD inhibition, single-dose confirmed | inhibition, % at 20 µM | recombinant PfGluPho, NADPH-diaphorase-resazurin fluorescence | shares compounds with PfG6PD inh | 34% of 2,400 active;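 active = inhibition of at least 50% at 20 µM in any single replicate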
# Diaphorase 10uM = counter-screen for P. falciparum G6PD inhibitors: diaphorase inhibitors, oxidizers; diaphorase-coupled resazurin reduction, fluorescence, NADPH 10 uM; shares compounds with PfG6PD inh; inhibition, % at 20 µM; 39% of 820 active; AID 504862;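 active = average inhibition reaching 50% or more with the compound at 20 µM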;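 note: resorufin red fluorescence formed as diaphorase reduces resazurin using NADPH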
# Diaphorase 30uM = counter-screen for P. falciparum G6PD inhibitors: diaphorase inhibitors, oxidizers. inhibition, % at 20 µM. shares compounds with PfG6PD inh. Diaphorase/resazurin coupled assay, resorufin fluorescence, 30 uM NADPH. 29% of 820 active. AID 504863;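 active = inhibition averaging 50% or more, tested at 20 µM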
# A number is an active result; n = inactive; x = not tested or not shown. The list is not random: actives were taken first. Their share in the collection is about 3.2%.
SMILES,CRFBP-R2 block,PfG6PD inh,FAS-TE inh,Cardio protect,aDG glyco up,CRFR2-BP ag,PfG6PD confirm,others
OCc1c[nH]c2ccccc12,n,n,n,n,n,n,x,
Cc1ccc(C(=O)c2coc3c2C(=O)C(=O)c2ccccc2-3)cc1,n,110,n,n,n,n,110,Diaphorase 10uM=93;Diaphorase 30uM=100
COCCNC(=S)Nc1ccc(N2CCOCC2)c(S(=O)(=O)Nc2ccccc2OC)c1,n,n,n,n,n,n,x,
Cc1ccc(S(=O)(=O)N2[C@@H](c3ccc(C(C)(C)C)cc3)C(C(=O)O)=CC[C@H]2c2cccc(Cl)c2)cc1,n,n,n,n,n,n,x,
O=[N+]([O-])c1cnc(Sc2ccncn2)c([N+](=O)[O-])c1,n,80.3,n,n,n,n,58.6,Diaphorase 10uM=n;Diaphorase 30uM=n
CCOC(=O)C1=C(C)N(C)C(=O)NC1c1cc2c(cc1[N+](=O)[O-])OCO2 (stereo unspecified),n,71,n,n,n,n,n,
O=C(/C=C/c1ccccc1)Nc1scc(-c2ccccc2)c1C(=O)O,n,61,n,n,n,n,n,
Cc1ccc(S(=O)(=O)N(CC(=O)NCc2ccco2)Cc2ccccc2F)cc1,89.4,71.8,n,n,n,n,n,
O=C(CSc1ccccc1C(=O)O)NCC1CCCCC1,n,n,n,n,n,n,x,
Cc1c(N/N=C(\C#N)C(=O)c2ccccc2)c(=O)n(-c2ccccc2)n1C,n,n,n,n,n,n,x,
COCCn1nnnc1CN(Cc1cccnc1)Cc1cc2cc(OC)ccc2[nH]c1=O,n,n,n,n,n,n,x,
O=c1cc(O)n(C2CCCCCC2)c(=O)[nH]1,n,n,n,n,n,n,x,
COc1cccc(NC(=O)c2ccc(-c3ccc([N+](=O)[O-])cc3)o2)c1,n,64,n,n,n,n,n,
CN1CCc2c(sc3c2c(=O)n(-c2ccccc2)c2nnc(SCc4ccccc4)n32)C1,n,60.2,n,n,n,n,n,
COc1cc(/C=N\NC(=O)C2COc3ccccc3O2)cc(OC)c1O (stereo unspecified),n,n,n,n,n,n,x,
CCN(CC)CCNC(=O)CCCCn1c(=S)[nH]c2c([nH]c3ccc(OC)cc32)c1=O,n,64.3,x,x,x,n,47.2,Diaphorase 10uM=n;Diaphorase 30uM=n
O=C(NC(=S)NNC(=O)c1ccc(Cl)cc1Cl)c1cccnc1,n,n,n,n,n,n,x,
CCOC(=O)c1sc(=S)n(C)c1NC(=O)c1ccccc1,n,64.1,n,n,n,n,n,
CCOc1ccccc1NC(=O)c1nc(-c2ccccc2)oc1C,n,n,n,n,n,n,x,
Cc1onc(-c2ccccc2)c1C(=O)Nc1ncc([N+](=O)[O-])s1,n,n,n,n,n,n,x,
c1coc(C2=NC(c3ccco3)C(c3ccco3)N2)c1 (stereo unspecified),n,n,n,n,n,n,x,
COc1ccc(NC(=O)c2cc3ccccc3cc2OC)cc1,n,n,n,n,n,n,x,
N#Cc1cccc(NC(=O)CSc2nnc(-c3n[nH]c4ccccc34)o2)c1,n,n,n,n,n,n,x,
COc1cccc(-c2cnc(C(O)c3c(C)ccc4ccccc34)[nH]2)c1 (stereo unspecified),x,x,n,n,n,x,x,
CCN1C(=O)C(C)S/C1=N\S(=O)(=O)c1ccc(Cl)s1 (stereo unspecified),n,n,n,n,n,n,x,
SMILES,CRFBP-R2 block,PfG6PD inh,FAS-TE inh,Cardio protect,aDG glyco up,CRFR2-BP ag,PfG6PD confirm,others
O=C(NNC(=O)c1ccccc1OCc1ccccc1)c1ccccc1O,n,89.5,n,n,n,n,68.6,Diaphorase 10uM=55.9;Diaphorase 30uM=55.9
Cc1cccc(Sc2ccc([N+](=O)[O-])cc2[N+](=O)[O-])n1,n,64.3,n,n,n,n,n,
COc1cccc(/C=N/NC(=O)c2c(C)nc3ccc(Br)cn23)c1,n,91,n,n,n,n,54,Diaphorase 10uM=n;Diaphorase 30uM=n
COc1ccc(-n2c(=S)[nH]c3c(sc(=S)n3-c3ccccc3)c2=O)c(OC)c1,n,89,n,n,n,n,61,Diaphorase 10uM=n;Diaphorase 30uM=n
Cc1ccc(/C=C/C(=O)NCc2ccc(S(N)(=O)=O)cc2)o1,n,67.8,n,n,n,n,58.4,Diaphorase 10uM=n;Diaphorase 30uM=n
Cc1ccc(C(=O)Nc2ncc([N+](=O)[O-])s2)cc1,n,98.6,n,n,n,58.4,85.4,Diaphorase 10uM=76.0;Diaphorase 30uM=62.8
CC(CC(=O)Nc1ccc2c(c1)c(=O)n(C)n2-c1cccs1)c1ccccc1 (stereo unspecified),x,x,n,n,n,x,x,
CSCc1c(C(=O)Nc2ccc3c(c2)OCO3)oc2ccccc12,n,67.9,n,n,n,n,n,
O=C(CN(C1CCCCC1)S(=O)(=O)c1ccc(Cl)cc1)N1CCOCC1,n,n,n,n,n,n,x,
CC(=O)N1N=C(c2ccccc2)CC1c1cccc([N+](=O)[O-])c1 (stereo unspecified),n,n,n,n,n,n,x,
Cc1ccc(/C=C/C(=O)N2CCN(S(=O)(=O)c3ccc(C)c(C)c3)CC2)o1,n,62.2,n,n,n,n,50.2,Diaphorase 10uM=n;Diaphorase 30uM=n
Cc1ccc2nc3c(cc(S(=O)(=O)c4ccccc4)c(=N)n3C3CCCC3)c(=O)n2c1,n,69,n,n,n,n,n,
CN(C)c1ccc(C=c2c3cc(O)ccc3n3c2cc(-c2ccccc2)[n+]3C)cc1,n,82.5,n,n,n,n,88.7,Diaphorase 10uM=n;Diaphorase 30uM=n
O=C(OCC(=O)N1CCOCC1)c1cc(F)c(F)cc1Cl,n,n,n,n,n,n,x,

# Screening data deposited in PubChem by Sanford-Burnham Center for Chemical Genomics.
